In the library only some 3.1% were active in any assay of this set; here they are far more common.
PLK1 PBD block – PLK1 (human) polo-box domain binding inhibition. Plk1 PBD binding of FITC phosphopeptide, fluorescence polarization. actives 2.8% (n = 360,000). Potency, µM, without a hit: max response, negative = inhibition, hits mostly inhibitors. P53350. AID 720504; further: series mostly up to about 57 µM; on the % scale 0 is the no-effect control and ±100 the full control effect; nearly all actives have a fitted effect of over 65% in size
TDP1 inh – inhibitors of human tyrosyl-DNA phosphodiesterase TDP1; AID 485290; Potency, µM (series often up to 130 µM), for inactives: top-dose activity change, negative = inhibition, most hits filed as inhibitors; recombinant TDP1, AlphaScreen DNA substrate cleavage; actives 0.28% (n = 350,000); Q9NUW8; further: on the % scale 0 is the no-effect control and ±100 the full control effect; nearly all actives have a fitted effect of over 40% in size
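Enzyme-compound mixtures sat 15 min at room temperature, followed by a 5 min reaction with 15 nM final substrate and 10 min with AlphaScreen beads. Recombinant human Tdp1 was used at 1 nM final.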
ASM inhibitor – blocks human secretory acid sphingomyelinase | P17405 | placental ASM, HMU-PC fluorogenic substrate, 60 min | Potency, µM (series often up to 57.5 µM), without a hit: at the top dose activity change, negative = inhibition, actives largely listed as inhibitors | actives 0.006% (n = 340,000)
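Steps: dispense placental human ASM, pin compound, wait 10 min at room temperature, add HMU-PC0 substrate at 9 uM final, incubate 60 min at 37 °C, add stop solution raising pH to 10, read fluorescence.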
VDR inhibitor – blocks the human vitamin D receptor. P11473. VDR-SRC2-3 peptide fluorescence polarization, 2 h. Potency, µM, for the others: max response, negative = inhibition, most hits filed as inhibitors. actives 0.93% (n = 400,000). AID 504847; further: on the % scale 0 is the no-effect control and ±100 the full control effect
Target sequence (P11473 whole entry, looked up): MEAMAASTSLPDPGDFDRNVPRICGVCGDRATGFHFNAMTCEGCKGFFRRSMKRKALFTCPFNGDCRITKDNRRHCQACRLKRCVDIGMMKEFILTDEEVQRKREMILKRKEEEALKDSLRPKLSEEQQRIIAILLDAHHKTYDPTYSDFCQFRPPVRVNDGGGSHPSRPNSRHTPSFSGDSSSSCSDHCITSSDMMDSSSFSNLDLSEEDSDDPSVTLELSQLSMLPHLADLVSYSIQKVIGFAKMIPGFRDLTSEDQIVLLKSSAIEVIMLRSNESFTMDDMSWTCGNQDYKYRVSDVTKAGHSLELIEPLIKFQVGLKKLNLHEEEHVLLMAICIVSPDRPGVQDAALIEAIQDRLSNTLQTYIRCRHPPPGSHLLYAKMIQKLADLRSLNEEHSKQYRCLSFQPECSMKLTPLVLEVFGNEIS
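The screen uses fluorescence polarization to detect compounds that interfere with recruitment of the SRC2-3 coactivator peptide to VDR; plates are read after 2 h at room temperature.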
Tb PFK inh – blocks T. brucei phosphofructokinase | O15648 | T. brucei PFK, ADP-Glo luminescence | Potency, µM (highest dose often 57.5 µM), for the others: top-dose activity, negative = inhibition, usual class: inhibitors | actives 0.17% (n = 330,000) | AID 485367;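 further: 0% = uninhibited 1x PFK enzyme wells and -100% = no-enzyme wells; nearly all actives have a fitted effect of over 60% in size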
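Luminescent ADP detection (ADP-Glo, two-step: ATP depletion then ADP-to-ATP conversion for luciferase) reported PFK activity after 45 min room-temperature reaction of 1.25 nM enzyme with 0.5 mM F6P and 0.1 mM ATP at pH 8.0.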
Pin1 inhibitor – inhibitors of human Pin1; Pin1 FP peptide displacement, HiFluor488, 10 min; Potency, µM (titrated, usually from 115 µM), for the others: at the top dose activity, negative = inhibition, most hits filed as inhibitors; actives 0.009% (n = 390,000); active means well fitted inhibition curve with a large enough effect in the polarisation, with a control signal flat, not every such curve was filed as active; inconclusive means small, poorly fitted or top-dose-only effect, or effect the other way, or a change in a side signal; inactive means no such curve, though single readings can be large or run the other way; the % refers to the polarisation; further: on the % scale 0 is the no-effect control and ±100 the full control effect
Target sequence (Q13526 whole entry, looked up): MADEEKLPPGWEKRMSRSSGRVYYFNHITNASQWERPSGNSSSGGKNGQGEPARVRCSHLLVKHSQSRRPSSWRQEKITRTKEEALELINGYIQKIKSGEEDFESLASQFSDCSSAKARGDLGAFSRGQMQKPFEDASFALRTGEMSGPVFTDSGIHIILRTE
* marks the source's active call; other numbers are inactive results; ? = inconclusive; · = no result shown; ! = not active in a repeat; [ ] = dose if it differs, or a comment. Unless noted, the call rests on the fitted dose curve; in most records, active means well fitted curve in the direction sought with a large enough effect; inconclusive means small, poorly fitted or top-dose-only effect, or another doubt; inactive means no such curve, though single readings can be large; an effect the other way counts as inactive or inconclusive. Potency means the concentration at half of the fitted maximal effect.

SMILES	PLK1 PBD block	TDP1 inh	ASM inhibitor	VDR inhibitor	Tb PFK inh	Pin1 inhibitor
C=CCn1c(SCC(=O)Nc2ccc(N(C)C)cc2)nnc1-c1cccc(C)c1	-9.7%	-6.1%	-0.4%	89.1µM*	-0.8%	-3.3%
Cn1c(=O)c2sccc2n2c(CCCC(=O)Nc3ccc(Oc4ccccc4)cc3)nnc12	·	2.6%	·	-6.5%	·	?
O=C(Nc1ccc2c(c1)CCC2)c1cnn2c1NC(c1ccco1)CC2C(F)(F)F (stereo not drawn)	26.7µM*	2.6%	-0.4%	-18.3%	-0.9%	27.5%
CC1CCC(NC(=O)CCS(=O)(=O)c2ccc3c(c2)NC(=O)CO3)CC1 (stereo not drawn)	16.8µM*	2.8%	3.1%	?	0.0%	0.5%
Cc1ccc(C(=O)C(OC(=O)CNC(=O)COc2ccccc2C)c2ccccc2)cc1 (stereo not drawn)	·	1.9%	·	-3.4%	·	1.4%
CCc1cccc(C)c1NC(=O)c1cc(S(=O)(=O)N2CCCCCC2)cn1C	·	1.8%	·	13.0%	·	-8.4%
N#Cc1cccc(NC(=O)Cn2cnc(S(=O)(=O)N3CCOCC3)c2)c1	9.47µM*	0.8%	0.7%	?	-18.9%	-4.2%
O=S(=O)(CCN1CCCCC1)Oc1ccc(Cl)cc1Cl	11.9µM*	3.6%	5.2%	-12.3%	-1.8%	-1.4%
CCCOC(=O)c1ccc(NC(=O)C2CCCO2)cc1 (stereo not drawn)	-8.8%	6.5%	0.3%	1.9%	-10.5%	-0.2%
CCN(CC)S(=O)(=O)c1ccc(C(=O)NCc2ccc3c(c2)OCO3)cc1	21.2µM*	4.7%	5.5%	7.9%	-1.4%	2.2%
Cc1nc(SCC(=O)Nc2sccc2C(N)=O)c2c(C)c(C)sc2n1	-29.8%	·	·	·	·	·
Cc1[nH]ccc(=O)c1OCc1c(Cl)cccc1Cl	-0.2%	2.8%	0.6%	9.8%	-1.6%	3.8%
C=COCCNC(=O)Nc1ccc(Cl)c(Cl)c1	-0.2%	0.4%[56.1 µM]	-2.6%	-2.5%	15.1µM*	5.5%
CCOc1ccc(-n2c(SCC(=O)Nc3cc(C)ccc3C)nc3c([nH]c4ccccc43)c2=O)cc1	·	0.0%	·	13.1%	·	6.4%
CCCCN(C)CCCNC(=O)C1CCC(CNS(=O)(=O)c2c(C)cc(C)cc2C)CC1 (stereo not drawn)	21.2µM*	·	-2.0%	?	9.2%	-0.9%
O=C(O)Cc1ccc(C(=O)CSc2ccccc2)s1	11.9µM*	·	2.8%	?	-27.1%	-3.0%
Cc1noc(C)c1-c1cncnc1NC1CC1	·	28.2µM*	·	-21.9%	·	·
CCNC(=O)CC1C(=O)N(c2ccc(F)cc2)C(=O)N1Cc1ccccn1 (stereo not drawn)	26.7µM*	1.0%	6.4%	?	2.3%	-1.5%
Cc1cc(CC(=O)O)c(C)n1-c1ccc(Cl)cc1	·	11.1%	·	?	·	·
CCN1C(=O)c2cccc3c(Cl)ccc(c23)C1=O	-11.1%	-2.5%	8.7%	-9.4%	1.8%	-4.2%
Cc1ccc(S(=O)(=O)N2[C@@H](c3ccc(Cl)cc3)C(C(=O)O)=CC[C@H]2c2cccc(Cl)c2)cc1	23.8µM*	1.0%	-1.1%	-16.8%	0.0%	?
Cc1ccc([C@H]2C(C(=O)O)=C[C@@H](CC3CCCC3)N2S(=O)(=O)c2ccc(C)cc2)cc1	-25.0%	2.5%	2.3%	-15.1%	0.6%	-17.1%
COC(=O)Nc1sc2c(c1C(N)=O)CCCCCC2	13.4µM*	1.1%	-2.1%	?	-5.6%	-1.9%
CCc1cccc(CC)c1NC(=O)/C(C#N)=C/c1ccccc1C(F)(F)F	-24.6%	2.6%	-2.5%	50.1µM*	0.5%	33.7%
CCOc1cc(N2C(=O)CC3CS(=O)(=O)CC32)c(OCC)cc1NC(=O)c1ccccc1 (stereo not drawn)	2.99µM*	4.3%	1.9%	?	-3.6%	-4.6%
SMILES	PLK1 PBD block	TDP1 inh	ASM inhibitor	VDR inhibitor	Tb PFK inh	Pin1 inhibitor
CN(C)c1ccc(CN(Cc2ccco2)C(=O)c2ccco2)cc1	23.8µM*	17.1%	-2.7%	-17.6%	-9.1%	3.2%
CCCCC(=O)OCC(=O)Nc1cccc(S(=O)(=O)NC2=NCCCCC2)c1	23.8µM*	-2.5%	2.0%	-7.9%	-1.4%	3.1%
O=c1c2ccccc2nnn1CSc1nnc(-c2cccs2)n1Cc1ccccc1	29.9µM*	4.3%	-5.5%	-18.0%	1.1%	-3.1%
CNc1cccc(-c2cccc(O)c2)n1	-11.2%	·	·	·	·	·
CCn1c(N2CCC(Cc3ccccc3)CC2)nc2c1c(=O)[nH]c(=O)n2C	29.9µM*	5.7%	-5.3%	-11.8%	-5.6%	-13.1%
O=c1[nH]c2ccccc2c(O)c1-c1ccccc1	1.8%	·	0.7%	15.9%	2.1%	-1.5%
Cc1cc(C)cc(NC(=O)C2CCCN(S(=O)(=O)c3cccc4nsnc34)C2)c1 (stereo not drawn)	·	0.0%	·	-18.5%	·	19.6%
Cc1ccc(S(=O)(=O)N(C)C)cc1NC(=O)COC(=O)Cc1ccc(Br)cc1	18.9µM*	0.0%	-4.6%	?	-3.6%	5.8%
COc1ccc(-c2nc(-c3ccccc3)c(-c3ccc(F)cc3)[nH]2)c(OC)c1C	·	·	·	-19.4%	·	?
CCCCN(C(=O)CCC(=O)Nc1cc(C)on1)C(C(=O)NC1CCCC1)c1ccc(OCC)cc1 (stereo not drawn)	-0.8%	6.0%[0.0935 µM]	-7.1%	9.8%	0.1%	-0.4%
Cc1cnc(NC(=O)Nc2ccc(OCc3ccccc3)cc2)c(Br)c1	29.9µM*	·	-5.0%	-21.6%	-1.9%	-3.5%
O=P(CCc1ccccc1)(c1ccccc1)c1ccccc1	-2.9%	·	-2.9%	3.2%	·	3.5%
C[C@@]12CCC=C[C@H]1[C@H](c1ccccc1Br)N(Cc1ccccc1)C2=O	-19.6%	-0.8%[56.1 µM]	-8.7%	50.1µM*!	-0.3%	-1.6%
CCN(CC)c1ccc(NC(=O)c2ccccn2)cc1S(=O)(=O)Nc1ccccc1OC	6.7µM*	5.3%	-2.9%	79.4µM*	-11.3%	24.9%
COc1cccc(C=C(C#N)C(=O)c2ccccc2)c1	2.12µM*	·	·	·	·	·
Cc1ccccc1/C=N/n1c(COc2ccccc2)n[nH]c1=S	?	·	39.5%	8.2%	1.8%	5.9%
COc1ccc(CNc2ncncc2-c2cccnc2)c(OC)c1	·	·	·	-9.7%	·	·
c1csc(-c2nc(N3CCN(Cc4ccc5c(c4)OCCO5)CC3)c3ccccc3n2)c1	·	3.0%	·	0.5%	·	-1.4%
Cn1ncc([N+](=O)[O-])c1C(=O)Nc1ccccc1C(=O)O	-5.5%	·	2.3%	-3.6%	-2.6%	-0.2%
Cc1nc2ccccc2c(=O)n1/N=C/c1ccccc1O	-4.0%	6.0%	-0.7%	1.3%	-2.3%	-5.6%
COc1cc(Nc2nc3c(S(=O)(=O)c4ccc(C)c(C)c4)nnn3c3ccsc23)cc(OC)c1	·	0.0%	·	6.7%	·	-5.0%
O=C(/C(=C\c1ccccc1)c1nc2ccccc2[nH]1)c1ccc(Cl)cc1	-2.3%	5.3%	-2.5%	?	-4.0%	21.9%
COc1cc(OC)cc(C(=O)O/N=C(\N)c2ccccn2)c1	3.1%	·	5.2%	-16.1%	-0.7%	-8.2%
